How the values were obtained:
Test in all cases: log2 ratio of Biotin-Ahx-Ub-VS probe labelling (fragment/DMSO); higher = less target engagement (more negative = stronger competition), active = hit call of the paper (q ≤ 0.05, log2 ratio ≤ -1)
Settings in all cases: compound concentration: 200 uM; treatment time: 3 h
[1] = target: T1, USP42 (UniProt Q9H9J4)
T1 sequence (whole entry): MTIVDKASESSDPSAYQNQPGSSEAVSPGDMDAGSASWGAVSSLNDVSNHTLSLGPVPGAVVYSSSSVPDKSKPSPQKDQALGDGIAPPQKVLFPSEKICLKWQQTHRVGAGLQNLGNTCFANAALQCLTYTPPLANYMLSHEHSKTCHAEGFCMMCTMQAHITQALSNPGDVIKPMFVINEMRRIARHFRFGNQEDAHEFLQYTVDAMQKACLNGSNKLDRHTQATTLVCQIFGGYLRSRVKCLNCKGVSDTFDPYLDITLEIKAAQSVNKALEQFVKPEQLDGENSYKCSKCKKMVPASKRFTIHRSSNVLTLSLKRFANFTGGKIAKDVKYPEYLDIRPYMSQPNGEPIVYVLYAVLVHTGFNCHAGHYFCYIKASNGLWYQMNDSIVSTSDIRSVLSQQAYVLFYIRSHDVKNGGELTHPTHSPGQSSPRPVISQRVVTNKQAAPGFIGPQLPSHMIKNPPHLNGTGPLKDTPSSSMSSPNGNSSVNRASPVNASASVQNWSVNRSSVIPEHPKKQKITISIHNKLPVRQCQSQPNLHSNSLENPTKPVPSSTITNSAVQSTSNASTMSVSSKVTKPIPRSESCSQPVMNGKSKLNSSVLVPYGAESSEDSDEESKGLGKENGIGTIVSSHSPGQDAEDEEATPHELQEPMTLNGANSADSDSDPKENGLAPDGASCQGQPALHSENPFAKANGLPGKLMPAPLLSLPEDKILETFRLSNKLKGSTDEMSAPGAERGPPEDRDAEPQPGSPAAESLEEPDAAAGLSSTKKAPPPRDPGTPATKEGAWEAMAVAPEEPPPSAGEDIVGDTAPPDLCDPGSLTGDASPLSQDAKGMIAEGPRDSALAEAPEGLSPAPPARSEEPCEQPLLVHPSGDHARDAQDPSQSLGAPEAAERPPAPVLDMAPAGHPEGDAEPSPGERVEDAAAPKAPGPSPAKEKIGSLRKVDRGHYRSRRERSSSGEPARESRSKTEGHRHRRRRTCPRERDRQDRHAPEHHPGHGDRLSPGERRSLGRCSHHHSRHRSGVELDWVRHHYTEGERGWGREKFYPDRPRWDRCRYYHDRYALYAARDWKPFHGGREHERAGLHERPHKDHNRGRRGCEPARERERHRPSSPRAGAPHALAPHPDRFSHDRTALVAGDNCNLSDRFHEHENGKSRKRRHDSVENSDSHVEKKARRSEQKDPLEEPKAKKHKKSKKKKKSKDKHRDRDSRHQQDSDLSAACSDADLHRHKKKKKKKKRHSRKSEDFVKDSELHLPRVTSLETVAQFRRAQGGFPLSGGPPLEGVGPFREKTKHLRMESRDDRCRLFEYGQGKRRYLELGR
Outline: (§1)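 Labelling with Biotin-Ahx-Ub-VS (0.5 µM final, 1 h) followed a 3 h triplicate treatment of HEK293T lysate (495 µg per sample, Tris/CHAPS/IGEPAL buffer with protease inhibitors) with fragment at 200 µM or vehicle. Labelled DUBs were NeutrAvidin-enriched, digested with LysC and trypsin, and run by diaPASEF LC-MS/MS. The values, average log2 fragment/vehicle ratios by unpaired t-test, come from global-median-normalised Spectronaut label-free quantities. Proteins with ≥2 unique peptides were used.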

[2] = target: USP46 (UniProt P62068)
Outline: as §1

[3] = target: T2, USP47 (UniProt Q96K76)
T2 sequence (whole entry): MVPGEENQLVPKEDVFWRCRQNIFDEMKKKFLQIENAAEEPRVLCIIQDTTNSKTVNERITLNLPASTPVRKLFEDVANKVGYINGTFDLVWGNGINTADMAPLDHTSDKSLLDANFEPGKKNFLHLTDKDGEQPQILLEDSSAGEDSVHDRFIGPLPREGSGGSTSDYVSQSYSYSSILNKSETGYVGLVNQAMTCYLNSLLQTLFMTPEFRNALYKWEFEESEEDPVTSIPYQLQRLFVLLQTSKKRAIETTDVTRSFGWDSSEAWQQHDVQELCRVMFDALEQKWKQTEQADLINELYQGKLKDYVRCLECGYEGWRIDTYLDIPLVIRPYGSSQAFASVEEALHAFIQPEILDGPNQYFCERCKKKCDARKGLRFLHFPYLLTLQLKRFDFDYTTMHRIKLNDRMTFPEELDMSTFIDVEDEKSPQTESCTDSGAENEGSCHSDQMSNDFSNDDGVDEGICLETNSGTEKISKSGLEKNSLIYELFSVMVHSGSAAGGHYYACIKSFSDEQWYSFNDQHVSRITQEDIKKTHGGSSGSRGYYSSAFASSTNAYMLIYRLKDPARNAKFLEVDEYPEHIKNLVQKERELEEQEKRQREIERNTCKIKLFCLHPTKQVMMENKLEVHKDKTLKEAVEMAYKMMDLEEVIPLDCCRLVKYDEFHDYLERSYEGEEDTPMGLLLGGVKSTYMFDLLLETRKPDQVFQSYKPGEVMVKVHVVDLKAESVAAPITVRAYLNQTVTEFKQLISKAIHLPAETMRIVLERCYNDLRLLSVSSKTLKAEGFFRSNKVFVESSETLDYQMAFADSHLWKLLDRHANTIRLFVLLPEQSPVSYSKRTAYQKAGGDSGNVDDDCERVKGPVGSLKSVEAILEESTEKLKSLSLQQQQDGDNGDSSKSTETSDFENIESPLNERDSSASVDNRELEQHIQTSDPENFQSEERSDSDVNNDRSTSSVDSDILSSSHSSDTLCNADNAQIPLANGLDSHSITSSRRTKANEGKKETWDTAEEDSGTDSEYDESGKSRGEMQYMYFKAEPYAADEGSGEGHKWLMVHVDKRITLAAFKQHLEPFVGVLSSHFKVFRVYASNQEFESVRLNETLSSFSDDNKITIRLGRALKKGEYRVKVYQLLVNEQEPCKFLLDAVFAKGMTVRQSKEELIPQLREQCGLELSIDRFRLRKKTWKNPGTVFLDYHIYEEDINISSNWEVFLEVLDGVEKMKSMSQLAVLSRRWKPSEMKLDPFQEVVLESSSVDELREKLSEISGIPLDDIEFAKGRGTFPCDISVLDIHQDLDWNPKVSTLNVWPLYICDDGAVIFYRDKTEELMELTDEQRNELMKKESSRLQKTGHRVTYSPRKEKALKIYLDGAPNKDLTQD
Outline: as §1

[4] = target: T3, USP48 (UniProt Q86UV5)
T3 sequence (whole entry): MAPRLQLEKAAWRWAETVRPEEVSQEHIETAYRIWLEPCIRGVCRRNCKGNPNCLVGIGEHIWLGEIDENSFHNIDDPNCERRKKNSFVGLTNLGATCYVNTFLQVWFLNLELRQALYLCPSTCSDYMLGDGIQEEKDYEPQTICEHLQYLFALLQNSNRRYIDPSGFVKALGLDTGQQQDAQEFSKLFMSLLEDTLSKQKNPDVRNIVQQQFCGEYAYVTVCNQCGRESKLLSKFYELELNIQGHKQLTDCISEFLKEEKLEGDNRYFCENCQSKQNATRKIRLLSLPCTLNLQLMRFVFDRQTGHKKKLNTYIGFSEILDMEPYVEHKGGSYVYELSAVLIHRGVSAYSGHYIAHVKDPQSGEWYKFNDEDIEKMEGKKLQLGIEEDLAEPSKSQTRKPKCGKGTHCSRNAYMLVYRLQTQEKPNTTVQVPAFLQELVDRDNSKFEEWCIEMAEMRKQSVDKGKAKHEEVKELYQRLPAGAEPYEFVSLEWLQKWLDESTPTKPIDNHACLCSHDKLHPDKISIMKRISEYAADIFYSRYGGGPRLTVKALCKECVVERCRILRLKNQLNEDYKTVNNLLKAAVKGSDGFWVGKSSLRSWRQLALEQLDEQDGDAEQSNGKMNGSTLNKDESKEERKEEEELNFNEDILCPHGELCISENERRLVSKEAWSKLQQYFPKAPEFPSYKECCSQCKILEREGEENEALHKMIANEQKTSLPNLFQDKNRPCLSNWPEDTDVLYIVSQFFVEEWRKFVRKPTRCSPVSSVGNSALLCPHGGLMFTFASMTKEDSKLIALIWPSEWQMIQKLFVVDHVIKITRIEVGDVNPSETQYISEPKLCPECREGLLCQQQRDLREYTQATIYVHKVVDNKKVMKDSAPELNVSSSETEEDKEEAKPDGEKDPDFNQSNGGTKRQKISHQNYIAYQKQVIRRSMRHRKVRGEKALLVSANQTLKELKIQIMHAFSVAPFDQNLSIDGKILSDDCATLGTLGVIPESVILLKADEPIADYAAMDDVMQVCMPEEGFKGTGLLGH
Outline: as §1

[5] = target: T4, USP5 (UniProt P45974)
T4 sequence (whole entry): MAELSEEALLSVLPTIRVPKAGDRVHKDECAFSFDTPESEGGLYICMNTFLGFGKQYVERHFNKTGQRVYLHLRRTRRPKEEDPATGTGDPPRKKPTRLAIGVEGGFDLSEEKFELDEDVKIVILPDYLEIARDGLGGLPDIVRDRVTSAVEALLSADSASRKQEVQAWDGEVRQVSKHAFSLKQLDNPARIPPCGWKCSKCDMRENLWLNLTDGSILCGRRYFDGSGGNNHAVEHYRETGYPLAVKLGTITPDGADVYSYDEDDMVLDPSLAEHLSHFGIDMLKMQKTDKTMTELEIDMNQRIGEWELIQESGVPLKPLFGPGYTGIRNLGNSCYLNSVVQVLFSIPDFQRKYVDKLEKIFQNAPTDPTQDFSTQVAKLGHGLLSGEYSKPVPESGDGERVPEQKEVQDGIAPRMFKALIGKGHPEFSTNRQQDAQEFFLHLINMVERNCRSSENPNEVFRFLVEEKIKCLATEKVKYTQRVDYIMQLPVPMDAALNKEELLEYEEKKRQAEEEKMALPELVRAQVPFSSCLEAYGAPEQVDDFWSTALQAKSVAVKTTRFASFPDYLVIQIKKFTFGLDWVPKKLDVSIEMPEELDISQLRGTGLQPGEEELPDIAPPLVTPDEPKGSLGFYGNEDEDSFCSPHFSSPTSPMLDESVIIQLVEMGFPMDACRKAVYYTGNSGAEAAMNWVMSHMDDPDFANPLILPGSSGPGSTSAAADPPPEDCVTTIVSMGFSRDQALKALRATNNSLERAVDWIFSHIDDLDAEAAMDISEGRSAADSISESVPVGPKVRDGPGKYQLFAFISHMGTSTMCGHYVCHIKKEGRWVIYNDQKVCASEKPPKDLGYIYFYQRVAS
Outline: as §1

[6] = target: USP54 (UniProt Q70EL1)
Outline: as §1

[7] = target: USP7 (UniProt Q93009)
Outline: as §1

[8] = target: T5, USP8 (UniProt P40818)
T5 sequence (whole entry): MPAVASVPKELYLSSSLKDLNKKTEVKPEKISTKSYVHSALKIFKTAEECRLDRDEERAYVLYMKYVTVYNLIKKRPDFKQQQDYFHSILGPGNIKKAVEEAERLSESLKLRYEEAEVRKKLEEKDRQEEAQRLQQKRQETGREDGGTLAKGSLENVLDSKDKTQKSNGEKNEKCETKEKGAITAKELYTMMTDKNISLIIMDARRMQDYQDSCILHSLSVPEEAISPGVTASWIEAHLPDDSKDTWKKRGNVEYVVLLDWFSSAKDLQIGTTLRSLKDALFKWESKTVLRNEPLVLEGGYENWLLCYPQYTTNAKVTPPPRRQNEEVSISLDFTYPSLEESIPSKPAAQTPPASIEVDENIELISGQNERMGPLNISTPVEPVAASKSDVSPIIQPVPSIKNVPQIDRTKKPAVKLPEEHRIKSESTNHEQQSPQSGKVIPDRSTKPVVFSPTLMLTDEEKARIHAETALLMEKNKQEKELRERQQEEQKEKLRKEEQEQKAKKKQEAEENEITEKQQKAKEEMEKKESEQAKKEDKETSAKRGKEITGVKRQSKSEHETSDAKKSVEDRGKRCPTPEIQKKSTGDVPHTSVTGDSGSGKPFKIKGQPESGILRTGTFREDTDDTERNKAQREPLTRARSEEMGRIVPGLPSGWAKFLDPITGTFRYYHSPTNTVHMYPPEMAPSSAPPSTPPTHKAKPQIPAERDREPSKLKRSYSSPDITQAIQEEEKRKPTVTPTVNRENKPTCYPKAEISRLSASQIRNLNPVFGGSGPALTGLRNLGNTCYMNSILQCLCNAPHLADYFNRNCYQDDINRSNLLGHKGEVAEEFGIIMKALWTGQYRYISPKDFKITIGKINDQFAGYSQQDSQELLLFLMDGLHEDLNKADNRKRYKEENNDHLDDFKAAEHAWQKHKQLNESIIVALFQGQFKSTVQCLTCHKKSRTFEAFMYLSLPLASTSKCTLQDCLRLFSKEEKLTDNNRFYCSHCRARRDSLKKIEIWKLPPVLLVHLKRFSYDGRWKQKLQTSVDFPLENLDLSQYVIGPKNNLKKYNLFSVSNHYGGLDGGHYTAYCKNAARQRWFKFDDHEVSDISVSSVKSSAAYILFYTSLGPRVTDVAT
Outline: as §1

[9] = target: USP9X (UniProt Q93008)
Outline: as §1

[10] = target: UniProt O00487
Outline: as §1

Measured: log2 ratio of Biotin-Ahx-Ub-VS probe labelling

USP7, sequence (Q93009 whole entry, looked up): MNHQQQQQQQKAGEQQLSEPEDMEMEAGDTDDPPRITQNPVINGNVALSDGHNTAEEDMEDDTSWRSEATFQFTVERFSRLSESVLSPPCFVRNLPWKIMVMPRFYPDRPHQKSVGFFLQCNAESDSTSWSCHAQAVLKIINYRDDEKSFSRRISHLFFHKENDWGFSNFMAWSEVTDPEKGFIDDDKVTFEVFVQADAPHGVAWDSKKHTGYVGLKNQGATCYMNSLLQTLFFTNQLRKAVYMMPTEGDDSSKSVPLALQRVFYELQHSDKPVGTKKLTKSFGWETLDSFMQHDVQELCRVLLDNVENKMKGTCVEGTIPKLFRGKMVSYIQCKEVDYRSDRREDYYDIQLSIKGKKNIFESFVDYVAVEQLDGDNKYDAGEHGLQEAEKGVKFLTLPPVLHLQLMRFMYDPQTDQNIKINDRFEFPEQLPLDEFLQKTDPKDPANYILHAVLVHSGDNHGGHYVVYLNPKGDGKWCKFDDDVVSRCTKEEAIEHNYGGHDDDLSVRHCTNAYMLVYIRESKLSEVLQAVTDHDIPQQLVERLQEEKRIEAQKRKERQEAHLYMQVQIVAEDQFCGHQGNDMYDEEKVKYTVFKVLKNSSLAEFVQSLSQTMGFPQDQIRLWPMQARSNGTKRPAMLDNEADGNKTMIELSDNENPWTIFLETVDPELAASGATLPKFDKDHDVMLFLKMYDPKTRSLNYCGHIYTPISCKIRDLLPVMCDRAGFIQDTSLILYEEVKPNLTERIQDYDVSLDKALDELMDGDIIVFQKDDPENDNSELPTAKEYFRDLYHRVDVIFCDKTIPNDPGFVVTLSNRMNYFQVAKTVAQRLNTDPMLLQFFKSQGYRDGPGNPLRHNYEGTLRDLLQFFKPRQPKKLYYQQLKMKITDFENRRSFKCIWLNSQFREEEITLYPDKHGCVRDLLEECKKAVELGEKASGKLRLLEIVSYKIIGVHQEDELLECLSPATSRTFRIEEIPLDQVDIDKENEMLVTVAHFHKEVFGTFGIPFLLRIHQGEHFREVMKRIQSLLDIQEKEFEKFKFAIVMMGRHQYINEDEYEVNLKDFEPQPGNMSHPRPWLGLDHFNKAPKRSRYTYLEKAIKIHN
USP9X, sequence (Q93008 whole entry): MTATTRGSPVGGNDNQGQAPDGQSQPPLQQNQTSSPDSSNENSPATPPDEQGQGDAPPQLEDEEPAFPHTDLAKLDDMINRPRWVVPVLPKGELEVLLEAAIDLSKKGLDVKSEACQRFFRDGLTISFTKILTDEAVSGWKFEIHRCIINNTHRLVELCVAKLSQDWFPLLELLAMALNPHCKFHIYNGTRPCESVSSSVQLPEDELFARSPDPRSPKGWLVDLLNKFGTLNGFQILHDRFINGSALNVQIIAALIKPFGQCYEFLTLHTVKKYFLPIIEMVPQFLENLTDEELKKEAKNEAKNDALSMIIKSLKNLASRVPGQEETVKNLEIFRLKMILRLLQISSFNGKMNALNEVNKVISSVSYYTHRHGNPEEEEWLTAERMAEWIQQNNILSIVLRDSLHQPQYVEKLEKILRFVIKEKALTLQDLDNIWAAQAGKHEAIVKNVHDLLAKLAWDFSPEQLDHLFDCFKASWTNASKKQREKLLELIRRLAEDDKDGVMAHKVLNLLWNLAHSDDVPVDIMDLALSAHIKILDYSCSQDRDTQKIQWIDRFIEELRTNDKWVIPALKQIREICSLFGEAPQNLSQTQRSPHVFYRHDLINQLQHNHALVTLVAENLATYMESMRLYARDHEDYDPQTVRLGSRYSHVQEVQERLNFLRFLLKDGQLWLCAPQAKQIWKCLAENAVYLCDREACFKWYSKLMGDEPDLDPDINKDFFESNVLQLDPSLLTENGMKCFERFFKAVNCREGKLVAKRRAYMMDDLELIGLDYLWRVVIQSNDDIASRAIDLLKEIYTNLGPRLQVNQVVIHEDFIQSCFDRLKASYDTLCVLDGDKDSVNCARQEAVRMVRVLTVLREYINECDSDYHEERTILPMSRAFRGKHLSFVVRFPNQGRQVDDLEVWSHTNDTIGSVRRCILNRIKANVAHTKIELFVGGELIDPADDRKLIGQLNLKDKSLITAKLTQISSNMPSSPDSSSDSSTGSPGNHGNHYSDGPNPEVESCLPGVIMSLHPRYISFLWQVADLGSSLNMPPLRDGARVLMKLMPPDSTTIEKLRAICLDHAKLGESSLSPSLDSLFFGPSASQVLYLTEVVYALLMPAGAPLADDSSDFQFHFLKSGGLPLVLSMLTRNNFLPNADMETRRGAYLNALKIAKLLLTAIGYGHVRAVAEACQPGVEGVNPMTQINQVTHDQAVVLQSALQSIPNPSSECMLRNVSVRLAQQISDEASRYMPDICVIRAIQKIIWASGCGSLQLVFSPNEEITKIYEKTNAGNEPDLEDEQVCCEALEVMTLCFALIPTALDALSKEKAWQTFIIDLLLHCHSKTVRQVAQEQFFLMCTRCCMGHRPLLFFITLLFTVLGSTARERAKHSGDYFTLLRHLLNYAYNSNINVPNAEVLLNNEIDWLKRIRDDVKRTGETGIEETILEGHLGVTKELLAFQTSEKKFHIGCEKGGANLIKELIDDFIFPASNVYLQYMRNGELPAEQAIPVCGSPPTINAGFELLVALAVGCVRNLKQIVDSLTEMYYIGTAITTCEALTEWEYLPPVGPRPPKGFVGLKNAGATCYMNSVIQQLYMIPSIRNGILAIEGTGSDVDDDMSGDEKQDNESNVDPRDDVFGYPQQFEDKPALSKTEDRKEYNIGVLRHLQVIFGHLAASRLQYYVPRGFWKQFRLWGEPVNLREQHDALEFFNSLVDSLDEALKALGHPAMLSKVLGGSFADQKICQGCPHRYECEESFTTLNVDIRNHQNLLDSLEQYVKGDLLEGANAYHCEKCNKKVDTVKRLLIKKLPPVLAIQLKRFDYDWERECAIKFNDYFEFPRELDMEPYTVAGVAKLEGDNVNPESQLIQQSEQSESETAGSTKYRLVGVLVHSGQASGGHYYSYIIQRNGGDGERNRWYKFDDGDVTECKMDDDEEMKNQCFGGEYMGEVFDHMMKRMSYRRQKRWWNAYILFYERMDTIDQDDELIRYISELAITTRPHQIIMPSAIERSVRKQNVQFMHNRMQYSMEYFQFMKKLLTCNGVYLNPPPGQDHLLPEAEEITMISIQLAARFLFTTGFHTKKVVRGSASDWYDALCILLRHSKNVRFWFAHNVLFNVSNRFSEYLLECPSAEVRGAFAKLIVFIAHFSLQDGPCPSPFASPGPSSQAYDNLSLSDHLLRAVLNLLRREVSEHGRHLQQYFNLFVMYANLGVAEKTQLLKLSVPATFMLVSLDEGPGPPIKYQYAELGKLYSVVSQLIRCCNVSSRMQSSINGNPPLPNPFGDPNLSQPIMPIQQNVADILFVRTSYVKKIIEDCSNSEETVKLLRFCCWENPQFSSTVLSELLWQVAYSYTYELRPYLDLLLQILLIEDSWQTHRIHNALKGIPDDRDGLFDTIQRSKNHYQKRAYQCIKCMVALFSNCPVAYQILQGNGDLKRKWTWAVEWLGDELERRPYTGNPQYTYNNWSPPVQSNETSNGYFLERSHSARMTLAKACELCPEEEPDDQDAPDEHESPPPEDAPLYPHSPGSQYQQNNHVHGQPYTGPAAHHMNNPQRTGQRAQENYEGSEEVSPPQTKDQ
USP46, sequence (P62068 whole entry): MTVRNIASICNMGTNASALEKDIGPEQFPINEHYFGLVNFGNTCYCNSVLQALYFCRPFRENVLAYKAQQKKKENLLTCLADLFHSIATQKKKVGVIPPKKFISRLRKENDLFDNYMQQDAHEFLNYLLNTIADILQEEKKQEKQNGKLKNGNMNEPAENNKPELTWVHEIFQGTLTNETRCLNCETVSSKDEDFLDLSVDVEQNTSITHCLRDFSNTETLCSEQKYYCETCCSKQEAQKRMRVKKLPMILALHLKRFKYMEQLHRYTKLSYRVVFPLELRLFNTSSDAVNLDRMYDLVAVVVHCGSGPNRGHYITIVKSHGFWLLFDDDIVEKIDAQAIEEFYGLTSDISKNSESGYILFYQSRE
UniProt O00487, sequence (O00487 whole entry): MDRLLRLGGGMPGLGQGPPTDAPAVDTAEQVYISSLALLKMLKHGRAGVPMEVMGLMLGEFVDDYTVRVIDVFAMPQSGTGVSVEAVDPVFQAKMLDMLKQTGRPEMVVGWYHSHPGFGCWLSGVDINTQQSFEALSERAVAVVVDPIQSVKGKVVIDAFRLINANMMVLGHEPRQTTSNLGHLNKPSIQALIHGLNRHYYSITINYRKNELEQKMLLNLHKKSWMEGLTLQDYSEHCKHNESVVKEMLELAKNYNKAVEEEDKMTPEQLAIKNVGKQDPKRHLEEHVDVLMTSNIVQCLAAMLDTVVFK

O=C(CCl)NCc1cccc(F)c1
inactive: [1] -0.105 | [2] 0.151 | [3] -0.193 | [4] -0.0573 | [5] 0.1 | [6] 0.396 | [7] -0.069 | [8] -0.0486 | [9] 0.0745 | [10] -0.0795

From the supplement of paper PMC11732987, “Enantioselective OTUD7B fragment discovery through chemoproteomics screening and high-throughput optimisation” (Communications Chemistry, 2025)
